# Activity calls are given as the source filed them. How the source made its calls: active means hit-call score of the fitted dose curve at least 0.9, where 1 is the maximum; inactive means score below 0.9.
# Read-out: Interleukin 6 (IL6), IL6 (gene 3569)
# Assay: LTEA_HepaRG_IL6: Life Technologies and Expression Analysis (LTEA) Assay for Interleukin 6 (IL6) using HepaRG (AID 2283509)
# Conditions: mRNA level, 48 h; actives raise or lower the signal
# Experimental: LTEA_HepaRG is a cell based, multiplexed-readout assay that uses HepaRG, a human liver cell line, with measurements taken at 48 hours after chemical dosing on a 96-well plate.LTEA_HepaRG_IL6 is one of 102 assay component(s) measured in the LTEA HepaRG cell culture assay. It is a marker of Inflammation.Data from the assay component LTEA_HepaRG_IL6 was analyzed into 1 endpoint. This assay endpoint, LTEA_HepaRG_IL6, was analyzed with bidirectional fitting relative to DMSO as the negative control and baseline of activity. Using a type of inducible reporter, measures of mRNA induction for gain or loss-of-signal activity can be used to understand regulation of transcription factor activity. To generalize the intended target to other relatable targets, this assay endpoint is annotated to the cytokine intended target family, where the subfamily is interleukins.
# A total of 1060 chemcials from the ToxCast library were tested in eight-point concentration-response experiments. Cell culture and cytotoxicity assays were conducted at Thermo Fisher Scientific's Custom Services facility (Madison, WI). A single lot of human HepaRG cells (Thermo Fisher Scientific, Frederick, MD) was used for the cell culture experiments. 96-well format collagen type I coated plates of human HepaRG cells were prepared using established methods. Briefly, cryopreserved HepaRG cells were thawed, plated at a density of approximately 100,000 cells/well in HepaRG Thaw, Plate, and General Purpose media (HPRG770, Thermo Fisher Scientific), and incubated for 48 hours. 0.5% DMSO was selected as vehicle control to balance the requisite need of DMSO in HepaRG cultures to maintain differentiation (for example, baseline metabolism, proportions of hepatocytes vs. cholangiocytes), while enabling further hepatic receptor pathway activation (for example, PXR and CAR) in response to chemical exposure. 48 hours after plating, the culture medium was replaced with HepaRG Serum-Free Incudtion Media. Cells were exposed to each test chemical in duplicate and maintained in CO2 incubators for another 48 hours. Chemical plates were thawed to room temperature and 200x concentrations of treatment groups were prepared. 8-point conentration-reponse curves were made with the highest exposure at 100 uM, followed by half-log dilutions, all in 0.5% DMSO. Each test plate contained variouse controls, induction positive controls (1mM phenobarbital), cytotoxicity positive controls ([…] aflatoxin B1), vehicle controls (0.5% DMSO), and total lysis controls (0.5% DMSO). Cell morphology images were taken using an Essen IncuCyte FLR automated microscope, with six 96-well plates imaged in about 24 minutes. Images were captured and exported and JPEG files. Spent culture media was transfered to black-well plates for the LDH assay, and remaining media was sorted at -80 C for later use. Cells were treated with RLT buffer and frozen until shipped for gene expression analysis. Total RNA was isolated from the cell suspension in 75 uL of Buffer RLT (Qiagen, Germantown, MD 20874) by Quintiles/Expression Analysis (Durham, NC) using a custom isolation procedure. Total RNA from each plate well was transferred to a preamplification plate. Fluidigm's 96.96 Dynamic ArrayTM (Fluidigm, Amsterdam, the Netherlands) technology was used for gene expression analyses by quantitative reverse transcription polymerase chain reaction (qRT-PCR, performed by Quintiles/Expression Analysis, Durham, NC)89. Standard TaqManTM Assays (Applied Biosystems/ThermoFisher Scientific, Foster City, CA) were used to assess the expression of 93 genes selected based on their selectivity and sensitivity to important hepatic receptors known to be modulated by environmental chemicals; importance in human hepatocyte functionality; and hepatotoxicity. […]
SMILES,outcome,AC50
OCC(CO)(CBr)CBr,inactive,
CC(=O)Nc1ccc(O)cc1,inactive,
CCCCc1oc2ccccc2c1C(=O)c1cc(I)c(OCCN(CC)CC)c(I)c1,,61.9 µM (active)
N=C(N)c1ccc(OCCCCCOc2ccc(C(=N)N)cc2)cc1,,9.85 µM (active)
CCCCC=O,inactive,
O=C1NS(=O)(=O)c2ccccc21,inactive,
O=C(c1ccccc1)c1ccccc1,inactive,
CCCCC(CC)C(=O)O (stereo not given),inactive,
CS(=O)(=O)c1ccc([C@@H](CC2CCCC2)C(=O)Nc2cnccn2)cc1Cl,inactive,
CCCCCCCCCCCCCCC,inactive,
CCCCCCCCCCCCOS(=O)(=O)O,inactive,
CN(C)CCOC(c1ccccc1)c1ccccc1,inactive,
CN(Cc1cnc2nc(N)nc(N)c2n1)c1ccc(C(=O)N[C@@H](CCC(=O)O)C(=O)O)cc1,inactive,
CCC(C)c1ccccc1O (stereo not given),inactive,
O=C(CCCN1CCC(O)(c2ccc(Cl)cc2)CC1)c1ccc(F)cc1,,80.9 µM (active)

# Source: PubChem BioAssay (EPA / NIEHS)
